Results as given in the supplement of paper PMC10849652.
Targets with a hit are over-represented here; the source holds about 8,800 in all. About 0.5% of all pairs of compound and target were hits.

Experiments:
Experiment in all cases: log2 fold change, soluble protein after heating vs DMSO (PISA); higher = thermal stabilisation; K562 lysate, 10 uM; active = over 0.2 and 3.5 SD of the protein, either way, in both replicates (recomputed)
erlotinib = compound: C#Cc1cccc(Nc2ncnc3cc(OCCOC)c(OCCOC)cc23)c1 [erlotinib]
How it was run: (§1)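 Log-two fold change in thermal stability relative to solvent controls is reported from duplicates. For each sample, crude K562 extract from dounce-homogenised pellets in PBS pH 7.4 with 1 mM MgCl2, at 1 mg/mL protein, was treated with 10 μM compound for 30 min. Aliquots heated for 3 min across 48°C-58°C were pooled, brought to 0.5% NP-40 at 4°C and cleared at 21,000xg for 90 min. The supernatant was quantified by TMTpro 16plex LC-MS/MS with channel sums equalised.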

[1] = compound: C/C(=N\NC(=O)C1=CC(=CC=C1)S(=O)(=O)N2CCOCC2)/C3=C(C=CC(=C3)Cl)O
How it was run: as §1

[2] = compound: C1=CC(=CC=C1C2=NC3=C(N2)C=C(C=C3)C(=O)N)OC4=CC=C(C=C4)Cl
How it was run: as §1

[3] = compound: C1=CC2=C(C=CC(=C2)/C=C\3/C(=O)NC(=NCC4=CC=CS4)S3)N=C1
How it was run: as §1

[4] = compound: C1=CC2=NC=CN=C2C=C1/C=C/3\C(=O)NC(=O)S3
How it was run: as §1

[5] = compound: C1=CC=C(C=C1)C2=NC(=C(N2)C3=CC=NC=C3)C4=CC(=C(C=C4)Cl)O
How it was run: as §1

[6] = compound: C1=CC=C2C(=C1)C3=NNC4=CC=CC(=C43)C2=O
How it was run: as §1

[7] = compound: C1CCN(C1)C(=O)NC2=CC=CC(=C2)NC3=NC=C(C(=N3)NCCC4=CN=CN4)Br
How it was run: as §1

[8] = compound: C1CN(CCC1(CC2=CC=C(C=C2)Cl)N)C3=NC=NC4=C3C=CN4
How it was run: as §1

IRAK-1-4 Inhibitor I = compound: C1COCCN1CCN2C3=CC=CC=C3N=C2NC(=O)C4=CC(=CC=C4)[N+](=O)[O-] [IRAK-1-4 Inhibitor I]
How it was run: as §1

ibrutinib = compound: C=CC(=O)N1CCC[C@@H](n2nc(-c3ccc(Oc4ccccc4)cc3)c3c(N)ncnc32)C1 [ibrutinib]
How it was run: as §1

[9] = compound: CC(=O)c1cnc2ccc(-c3cc(Cl)c(O)c(Cl)c3)nc2c1N[C@H]1CC[C@H](CN(C)C)CC1
How it was run: as §1

ralimetinib = compound: CC(C)(C)Cn1c(N)nc2ccc(-c3[nH]c(C(C)(C)C)nc3-c3ccc(F)cc3)nc21 [ralimetinib]
How it was run: as §1

[10] = compound: CC(C)(O)CC(=O)NCCn1ccc2ncnc(Nc3ccc(Oc4cccc(C(F)(F)F)c4)c(Cl)c3)c21
How it was run: as §1

[11] = compound: CC(C)C1=C2N=C(C=C(N2N=C1)NCC3=CC=CC=C3)NCCCCCCN
How it was run: as §1

[12] = compound: CC1=C(C(CC(=O)N1)C2=CC=C(C=C2)C(F)(F)F)C(=O)NC3=C(C=C4C(=C3)C=NN4)F
How it was run: as §1

[13] = compound: CC1=C(C2=C(C=C1)C(=O)C3=CC=CC=C3N2CCCN)C
How it was run: as §1

[14] = compound: CC1=C(C=C(C=C1)NC(=O)C2=CC(=CC=C2)C(C)(C)C#N)NC3=CC4=C(C=C3)N=CN(C4=O)C
How it was run: as §1

[15] = compound: CC1=C(C=C(C=C1)NC(=O)C2=CC(=CC=C2)N(C)C)NC(=O)C3=CC=C(C=C3)O
How it was run: as §1

[16] = compound: CC1=CC=C(C=C1)SC2=C3C=C(SC3=CN=C2)C(=O)N
How it was run: as §1

Measured: log2 fold change

PKN1 isoform 2 (UniProt Q16512)
inactive: erlotinib -0.014 | [1] 0.007 | [2] 0.018 | [3] -0.048 | [4] -0.042 | [5] -0.004 | [6] -0.175 | [7] -0.191 | [8] -0.203 | IRAK-1-4 Inhibitor I -0.174 | ibrutinib 0.011 | [9] -0.107 | ralimetinib -0.001 | [10] 0.008 | [11] 0.006 | [12] 0.091 | [13] 0.021 | [14] 0.048 | [15] 0.035 | [16] 0.05

PTGES2 (UniProt Q9H7Z7)
Sequence of UniProt Q9H7Z7 (Q9H7Z7 whole entry, looked up): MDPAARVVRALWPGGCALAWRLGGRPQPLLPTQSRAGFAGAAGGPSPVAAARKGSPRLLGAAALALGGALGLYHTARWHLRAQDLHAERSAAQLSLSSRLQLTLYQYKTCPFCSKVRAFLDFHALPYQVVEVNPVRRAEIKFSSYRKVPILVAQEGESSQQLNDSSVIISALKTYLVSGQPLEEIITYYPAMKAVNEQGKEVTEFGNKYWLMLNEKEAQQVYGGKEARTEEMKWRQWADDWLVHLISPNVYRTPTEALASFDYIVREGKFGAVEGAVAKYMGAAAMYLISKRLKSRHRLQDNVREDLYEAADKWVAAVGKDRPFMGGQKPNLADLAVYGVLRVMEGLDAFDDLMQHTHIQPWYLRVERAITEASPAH
inactive: erlotinib 0.008 | [1] 0.056 | [2] -0.133 | [3] 0.066 | [4] -0.054 | [5] 0.174 | [6] 0.162 | [7] 0.028 | [8] -0.023 | IRAK-1-4 Inhibitor I 0.161 | ibrutinib -0.035 | [9] -0.092 | ralimetinib -0.004 | [10] 0.167 | [11] 0.132 | [12] -0.029 | [13] -0.002 | [14] 0.001 | [15] -0.082 | [16] 0.036

PIKFYVE (UniProt Q9Y2I7)
Sequence of UniProt Q9Y2I7 (Q9Y2I7 whole entry, looked up): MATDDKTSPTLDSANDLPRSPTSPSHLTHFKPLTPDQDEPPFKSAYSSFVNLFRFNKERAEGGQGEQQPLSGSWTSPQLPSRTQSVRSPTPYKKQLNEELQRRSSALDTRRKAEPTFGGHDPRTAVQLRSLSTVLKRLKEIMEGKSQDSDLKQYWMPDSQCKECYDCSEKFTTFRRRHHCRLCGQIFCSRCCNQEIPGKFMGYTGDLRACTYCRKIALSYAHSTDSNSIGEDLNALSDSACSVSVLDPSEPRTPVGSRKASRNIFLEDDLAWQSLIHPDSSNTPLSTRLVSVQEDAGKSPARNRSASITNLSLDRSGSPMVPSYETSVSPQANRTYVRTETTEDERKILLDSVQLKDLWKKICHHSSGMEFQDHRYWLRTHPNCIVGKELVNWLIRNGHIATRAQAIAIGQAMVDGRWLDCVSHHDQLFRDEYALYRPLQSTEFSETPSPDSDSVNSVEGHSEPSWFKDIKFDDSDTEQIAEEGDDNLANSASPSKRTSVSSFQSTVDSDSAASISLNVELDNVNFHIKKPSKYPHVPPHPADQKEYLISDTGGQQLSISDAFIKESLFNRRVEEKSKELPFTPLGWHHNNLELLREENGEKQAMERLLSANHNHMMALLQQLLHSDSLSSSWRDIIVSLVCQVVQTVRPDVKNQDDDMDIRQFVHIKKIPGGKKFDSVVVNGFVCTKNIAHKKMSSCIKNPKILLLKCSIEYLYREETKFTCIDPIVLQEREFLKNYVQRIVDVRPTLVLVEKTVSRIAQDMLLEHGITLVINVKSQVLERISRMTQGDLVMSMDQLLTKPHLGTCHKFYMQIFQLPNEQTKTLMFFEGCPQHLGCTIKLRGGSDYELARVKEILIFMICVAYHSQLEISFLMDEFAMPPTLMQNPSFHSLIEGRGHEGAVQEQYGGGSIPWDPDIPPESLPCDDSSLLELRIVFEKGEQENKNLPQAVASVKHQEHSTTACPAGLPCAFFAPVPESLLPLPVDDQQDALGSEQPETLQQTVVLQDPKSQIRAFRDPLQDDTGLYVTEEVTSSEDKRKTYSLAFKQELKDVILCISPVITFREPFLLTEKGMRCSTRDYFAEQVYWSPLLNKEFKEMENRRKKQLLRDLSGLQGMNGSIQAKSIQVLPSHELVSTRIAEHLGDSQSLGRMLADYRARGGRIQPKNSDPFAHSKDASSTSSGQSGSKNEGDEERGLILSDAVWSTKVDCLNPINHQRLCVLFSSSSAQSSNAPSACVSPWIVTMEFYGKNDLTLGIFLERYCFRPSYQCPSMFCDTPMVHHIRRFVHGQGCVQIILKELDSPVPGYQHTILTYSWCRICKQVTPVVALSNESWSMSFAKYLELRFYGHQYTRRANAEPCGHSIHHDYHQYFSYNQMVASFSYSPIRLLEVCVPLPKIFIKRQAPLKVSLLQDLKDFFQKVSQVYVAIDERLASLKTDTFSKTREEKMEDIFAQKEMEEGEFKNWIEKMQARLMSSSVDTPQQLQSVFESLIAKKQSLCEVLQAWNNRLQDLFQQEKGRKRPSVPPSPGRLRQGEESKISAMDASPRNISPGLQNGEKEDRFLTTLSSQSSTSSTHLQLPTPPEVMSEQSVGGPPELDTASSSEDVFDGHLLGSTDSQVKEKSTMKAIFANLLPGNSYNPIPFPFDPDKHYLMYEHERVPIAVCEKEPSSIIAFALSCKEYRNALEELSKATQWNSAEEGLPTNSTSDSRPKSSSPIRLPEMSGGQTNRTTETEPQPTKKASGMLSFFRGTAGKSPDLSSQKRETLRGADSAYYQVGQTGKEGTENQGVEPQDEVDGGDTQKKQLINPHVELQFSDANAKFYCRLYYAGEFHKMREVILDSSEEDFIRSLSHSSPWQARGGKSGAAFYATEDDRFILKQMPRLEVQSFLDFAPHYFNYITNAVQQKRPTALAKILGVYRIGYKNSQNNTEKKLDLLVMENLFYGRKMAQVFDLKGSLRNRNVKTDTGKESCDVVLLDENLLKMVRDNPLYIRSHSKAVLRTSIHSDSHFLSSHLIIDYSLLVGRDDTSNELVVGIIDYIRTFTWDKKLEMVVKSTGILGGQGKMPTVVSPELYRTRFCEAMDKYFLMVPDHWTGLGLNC
inactive: erlotinib -0.026 | [1] -0.008 | [2] -0.01 | [3] 0.005 | [4] -0.011 | [5] 0.03 | [6] -0.034 | [7] -0.039 | [8] 0.035 | IRAK-1-4 Inhibitor I -0.004 | ibrutinib 0.019 | [9] -0.012 | ralimetinib 0.011 | [10] -0.012 | [11] 0 | [12] 0.042 | [13] 0.003 | [14] -0.044 | [15] 0.016 | [16] -0.004

PPP3CA isoform 2 (UniProt Q08209)
inactive: erlotinib -0.005 | [1] -0.037 | [2] 0.045 | [3] -0.036 | [4] -0.014 | [5] 0.014 | [6] -0.006 | [7] 0.082 | [8] -0.026 | IRAK-1-4 Inhibitor I -0.01 | ibrutinib 0.017 | [9] 0.012 | ralimetinib -0.01 | [10] -0.052 | [11] -0.014 | [12] 0 | [13] -0.03 | [14] 0.03 | [15] 0.028 | [16] -0.012

POGK (UniProt Q9P215)
Sequence of UniProt Q9P215 (Q9P215 whole entry, looked up): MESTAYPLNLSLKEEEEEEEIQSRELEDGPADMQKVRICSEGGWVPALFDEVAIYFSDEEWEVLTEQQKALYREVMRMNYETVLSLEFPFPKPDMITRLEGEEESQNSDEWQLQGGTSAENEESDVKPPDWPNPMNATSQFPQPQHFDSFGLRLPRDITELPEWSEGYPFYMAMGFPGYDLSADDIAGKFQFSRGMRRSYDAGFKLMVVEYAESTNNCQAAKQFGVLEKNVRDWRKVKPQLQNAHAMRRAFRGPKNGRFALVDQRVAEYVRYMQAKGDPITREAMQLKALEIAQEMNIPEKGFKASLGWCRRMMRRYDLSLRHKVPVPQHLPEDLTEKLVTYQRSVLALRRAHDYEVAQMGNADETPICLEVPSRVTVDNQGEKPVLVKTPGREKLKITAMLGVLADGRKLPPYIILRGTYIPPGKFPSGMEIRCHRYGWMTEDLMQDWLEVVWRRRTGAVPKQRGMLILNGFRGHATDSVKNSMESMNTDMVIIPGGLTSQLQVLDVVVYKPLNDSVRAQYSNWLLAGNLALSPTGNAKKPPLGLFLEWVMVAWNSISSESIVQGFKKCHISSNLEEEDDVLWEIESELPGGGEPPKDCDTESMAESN
inactive: erlotinib 0.052 | [1] 0.053 | [2] 0.034 | [3] -0.059 | [4] -0.023 | [5] 0.104 | [6] -0.03 | [7] 0 | [8] 0.022 | IRAK-1-4 Inhibitor I 0.025 | ibrutinib 0.051 | [9] -0.012 | ralimetinib 0.04 | [10] -0.026 | [11] -0.012 | [12] 0.018 | [13] 0.04 | [14] 0.01 | [15] -0.047 | [16] 0.027

PRKAR2B (UniProt P31323)
Sequence of UniProt P31323 (P31323 whole entry, looked up): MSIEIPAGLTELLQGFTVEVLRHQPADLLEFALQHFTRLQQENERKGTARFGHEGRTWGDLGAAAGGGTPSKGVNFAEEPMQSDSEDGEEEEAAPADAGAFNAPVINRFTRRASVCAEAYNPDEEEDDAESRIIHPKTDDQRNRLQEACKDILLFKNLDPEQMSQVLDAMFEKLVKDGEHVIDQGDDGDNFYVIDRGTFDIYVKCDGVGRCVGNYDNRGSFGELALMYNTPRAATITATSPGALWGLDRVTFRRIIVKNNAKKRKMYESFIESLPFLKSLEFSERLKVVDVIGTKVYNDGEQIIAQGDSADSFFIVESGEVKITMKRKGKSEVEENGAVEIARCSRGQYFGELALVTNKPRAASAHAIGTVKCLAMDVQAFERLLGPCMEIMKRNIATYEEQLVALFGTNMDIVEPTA
inactive: erlotinib 0 | [1] 0.066 | [2] -0.022 | [3] -0.025 | [4] 0.018 | [5] -0.03 | [6] -0.116 | [7] -0.16 | [8] -0.131 | IRAK-1-4 Inhibitor I -0.016 | ibrutinib -0.017 | [9] 0.008 | ralimetinib 0.007 | [10] -0.01 | [11] 0.022 | [12] 0.015 | [13] -0.004 | [14] 0.027 | [15] 0.031 | [16] 0.03

PXMP4 (UniProt Q9Y6I8)
Sequence of UniProt Q9Y6I8 (Q9Y6I8 whole entry, looked up): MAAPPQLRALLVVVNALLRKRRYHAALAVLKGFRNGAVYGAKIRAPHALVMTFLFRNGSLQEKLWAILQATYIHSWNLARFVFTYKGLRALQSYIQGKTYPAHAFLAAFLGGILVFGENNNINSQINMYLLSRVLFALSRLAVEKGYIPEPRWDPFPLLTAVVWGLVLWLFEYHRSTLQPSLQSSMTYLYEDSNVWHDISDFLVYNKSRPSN
inactive: erlotinib 0.024 | [1] 0.068 | [2] 0.084 | [3] -0.053 | [4] 0.013 | [5] 0.053 | [6] -0.038 | [7] 0.043 | [8] 0.022 | IRAK-1-4 Inhibitor I 0.016 | ibrutinib -0.022 | [9] 0 | ralimetinib 0.012 | [10] -0.076 | [11] -0.18 | [12] -0.008 | [13] 0.066 | [14] 0.234 | [15] -0.007 | [16] 0.023

PSMB9 (UniProt P28065)
inactive: erlotinib 0.02 | [1] -0.112 | [2] 0.008 | [3] -0.062 | [4] -0.08 | [5] -0.061 | [6] 0.033 | [7] -0.084 | [8] 0.084 | IRAK-1-4 Inhibitor I -0.048 | ibrutinib -0.073 | [9] -0.196 | ralimetinib 0.052 | [10] -0.01 | [11] 0.011 | [12] 0.003 | [13] -0.047 | [14] 0.096 | [15] -0.027 | [16] -0.178

PDE4DIP isoform 4 (UniProt Q5VU43)
inactive: erlotinib 0.002 | [1] -0.026 | [2] 0.017 | [3] 0.004 | [4] -0.004 | [5] 0 | [6] -0.111 | [7] -0.009 | [8] 0.055 | IRAK-1-4 Inhibitor I 0.024 | ibrutinib 0.249 | [9] -0.021 | ralimetinib 0.02 | [10] -0.03 | [11] -0.061 | [12] -0.032 | [13] 0.006 | [14] 0.054 | [15] -0.033 | [16] 0.017

PHKB isoform 3 (UniProt Q93100)
inactive: erlotinib -0.053 | [1] -0.049 | [2] 0 | [3] 0.044 | [4] 0.082 | [5] 0.036 | [6] 0.142 | [7] 0.038 | [8] 0.01 | IRAK-1-4 Inhibitor I 0.006 | ibrutinib -0.004 | [9] 0.071 | ralimetinib 0.008 | [10] -0.052 | [11] -0.003 | [12] 0.008 | [13] -0.069 | [14] -0.019 | [15] 0.022 | [16] -0.049

PHKA1 (UniProt P46020)
inactive: erlotinib -0.011 | [1] 0.003 | [2] -0.015 | [3] 0.063 | [4] 0.078 | [5] -0.027 | [6] 0.205 | [7] 0.05 | [8] 0.026 | IRAK-1-4 Inhibitor I 0.01 | ibrutinib -0.045 | [9] 0.012 | ralimetinib 0.03 | [10] -0.031 | [11] -0.053 | [12] 0.004 | [13] -0.019 | [14] -0.005 | [15] 0.032 | [16] 0.003

PPIE (UniProt Q9UNP9)
Sequence of UniProt Q9UNP9 (Q9UNP9 whole entry, looked up): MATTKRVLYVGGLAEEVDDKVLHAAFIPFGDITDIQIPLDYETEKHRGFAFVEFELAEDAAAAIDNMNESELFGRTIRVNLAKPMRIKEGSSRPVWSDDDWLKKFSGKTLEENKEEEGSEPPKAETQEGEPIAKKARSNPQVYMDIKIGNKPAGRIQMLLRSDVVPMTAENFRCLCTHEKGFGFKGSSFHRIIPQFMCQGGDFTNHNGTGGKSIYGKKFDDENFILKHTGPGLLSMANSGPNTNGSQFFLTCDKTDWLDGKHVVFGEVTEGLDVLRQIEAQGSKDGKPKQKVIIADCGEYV
inactive: erlotinib 0.005 | [1] -0.022 | [2] 0.064 | [3] 0.031 | [4] -0.008 | [5] 0.001 | [6] -0.002 | [7] -0.025 | [8] 0.025 | IRAK-1-4 Inhibitor I -0.019 | ibrutinib -0.047 | [9] -0.015 | ralimetinib -0.041 | [10] -0.05 | [11] -0.025 | [12] -0.043 | [13] 0.021 | [14] 0.024 | [15] 0.034 | [16] -0.035

PDE2A (UniProt O00408)
inactive: erlotinib -0.015 | [1] 0.082 | [2] 0.12 | [3] -0.337 | [4] -0.055 | [5] 0.249 | [6] -0.257 | [7] 0.001 | [8] -0.027 | IRAK-1-4 Inhibitor I 0.18 | ibrutinib -0.008 | [9] -0.148 | ralimetinib -0.202 | [10] -0.107 | [11] -0.045 | [12] -0.018 | [13] 0.025 | [14] -0.038 | [15] 0.01 | [16] -0.11

PLEKHO2 (UniProt Q8TD55)
Sequence of UniProt Q8TD55 (Q8TD55 whole entry, looked up): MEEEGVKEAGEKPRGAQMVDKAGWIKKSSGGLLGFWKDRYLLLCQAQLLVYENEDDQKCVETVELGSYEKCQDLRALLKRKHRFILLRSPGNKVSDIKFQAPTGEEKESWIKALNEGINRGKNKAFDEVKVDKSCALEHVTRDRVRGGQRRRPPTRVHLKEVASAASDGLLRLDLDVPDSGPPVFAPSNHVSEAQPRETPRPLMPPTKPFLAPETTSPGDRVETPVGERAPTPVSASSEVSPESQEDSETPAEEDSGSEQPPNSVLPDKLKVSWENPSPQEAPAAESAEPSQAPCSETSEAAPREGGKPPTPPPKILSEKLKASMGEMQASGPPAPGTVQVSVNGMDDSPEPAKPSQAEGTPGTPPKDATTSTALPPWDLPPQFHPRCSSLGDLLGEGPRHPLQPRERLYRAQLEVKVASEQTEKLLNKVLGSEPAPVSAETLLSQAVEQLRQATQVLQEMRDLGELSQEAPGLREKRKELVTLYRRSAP
inactive: erlotinib 0.188 | [1] 0.008 | [2] -0.023 | [3] 0.106 | [4] -0.06 | [5] 0.184 | [6] -0.014 | [7] -0.075 | [8] 0.186 | IRAK-1-4 Inhibitor I -0.004 | ibrutinib 0.358 | [9] -0.102 | ralimetinib -0.11 | [10] 0.108 | [11] 0.006 | [12] 0.01 | [13] 0.069 | [14] 0.048 | [15] 0.252 | [16] -0.129

PRKCSH (UniProt P14314)
Sequence of UniProt P14314 (P14314 whole entry, looked up): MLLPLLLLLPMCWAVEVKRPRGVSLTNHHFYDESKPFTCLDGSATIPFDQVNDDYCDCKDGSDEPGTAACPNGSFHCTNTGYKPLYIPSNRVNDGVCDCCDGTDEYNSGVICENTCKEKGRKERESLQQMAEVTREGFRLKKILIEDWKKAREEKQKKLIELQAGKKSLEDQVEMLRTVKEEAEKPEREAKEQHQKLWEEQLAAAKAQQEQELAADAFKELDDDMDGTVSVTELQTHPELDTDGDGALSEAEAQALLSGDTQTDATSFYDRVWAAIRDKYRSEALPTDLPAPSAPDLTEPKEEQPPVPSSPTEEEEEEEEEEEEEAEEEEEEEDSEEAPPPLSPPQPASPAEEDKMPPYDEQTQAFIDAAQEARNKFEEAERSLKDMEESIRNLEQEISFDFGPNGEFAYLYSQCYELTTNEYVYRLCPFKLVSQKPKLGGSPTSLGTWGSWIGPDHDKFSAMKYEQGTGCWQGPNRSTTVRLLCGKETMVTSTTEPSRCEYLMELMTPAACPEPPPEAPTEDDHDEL
inactive: erlotinib -0.027 | [1] 0.013 | [2] 0.01 | [3] -0.012 | [4] -0.012 | [5] 0.023 | [6] 0.07 | [7] 0.027 | [8] -0.027 | IRAK-1-4 Inhibitor I 0.005 | ibrutinib -0.008 | [9] 0.01 | ralimetinib 0.007 | [10] 0.019 | [11] -0.026 | [12] -0.004 | [13] 0.047 | [14] -0.057 | [15] 0.001 | [16] 0
